Results published in PubChem BioAssay (Tox21).
Values joined by “and” are separate entries in the source; they are usually repeats but may differ in a detail not shown here. Equal entries are not always repeated. Values without a mark were called inactive. Entries that show only a call come without a potency. Active and inactive are the calls of the source. Unless noted, calls come from the whole dose curve; as a rule, active = well fitted curve in the direction sought with a large enough effect in the repeat runs; inconclusive = weak or mixed curves; inactive = no such curve, though single readings can be large; an effect the other way counts as inactive or inconclusive.

Legend:
[1] = qHTS assay to identify small molecule antagonists of the thyroid receptor (TR) signaling pathway - cell viability counter screen (AID 743064); note: nearly all actives have a fitted effect of over 50% in size; note: potency is the fitted concentration of half-maximal effect
Summary of the method: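 GH3.TRE-Luc rat pituitary cells carrying a TRE-luciferase reporter were treated with compound plus 1 nM T3 (final) for 23.5 h at 37 °C. Viability was then read in the same wells by CellTiter-Fluor fluorescence after a further 30 min.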

[2] = qHTS assay to identify small molecule antagonists of the thyroid receptor (TR) signaling pathway (AID 743065); note: nearly all actives have a fitted effect of over 55% in size; note: potency is the fitted concentration of half-maximal effect
Summary of the method: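 Antagonism measured as loss of luciferase signal in GH3 cells stably carrying a TRE-luciferase reporter, co-treated with compound and T3 (1 nM final) for 23.5 h at 37 C. Viability was read in the same well by CellTiter-Fluor.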

[3] = tested on: thyroid hormone receptor (rat, GH3 cells); assay: qHTS assay to identify small molecule agonists of the thyroid receptor (TR) signaling pathway (AID 743066; calls by dose curve)
[4] = biological target: Estrogen receptor (Homo sapiens) (UniProt P03372); assay: qHTS assay to identify small molecule antagonists of the estrogen receptor alpha (ER-alpha) signaling pathway (AID 743069; active = well fitted curve in the direction sought with a large enough effect in the signal ratio in the repeat runs, not every such curve was filed as active; inconclusive = weak or mixed curves, or effect the other way; inactive = no such curve, though single readings can be large or run the other way; the % refers to the signal ratio; note: potency is the fitted concentration of half-maximal effect)
Chain of Estrogen receptor (Homo sapiens) (P03372 whole entry, looked up): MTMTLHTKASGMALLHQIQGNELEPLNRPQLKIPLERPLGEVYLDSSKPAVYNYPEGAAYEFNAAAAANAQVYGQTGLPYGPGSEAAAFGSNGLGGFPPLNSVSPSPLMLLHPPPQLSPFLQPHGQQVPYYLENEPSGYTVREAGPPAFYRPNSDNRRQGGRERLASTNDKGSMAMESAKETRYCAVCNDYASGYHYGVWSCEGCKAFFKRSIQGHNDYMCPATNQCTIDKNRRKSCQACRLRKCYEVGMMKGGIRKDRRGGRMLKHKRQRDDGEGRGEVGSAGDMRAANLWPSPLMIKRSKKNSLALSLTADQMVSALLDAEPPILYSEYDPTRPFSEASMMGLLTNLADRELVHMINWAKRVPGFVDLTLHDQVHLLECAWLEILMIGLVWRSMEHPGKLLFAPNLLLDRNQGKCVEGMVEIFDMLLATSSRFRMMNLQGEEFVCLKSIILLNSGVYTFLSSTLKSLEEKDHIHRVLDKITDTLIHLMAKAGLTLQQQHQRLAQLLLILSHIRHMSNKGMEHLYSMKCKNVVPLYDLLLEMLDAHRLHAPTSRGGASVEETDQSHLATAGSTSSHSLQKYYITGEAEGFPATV
Summary of the method: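 Antagonist mode: compounds in DMSO were co-added with 17beta-estradiol to ER-alpha-bla HEK293 cells (2% charcoal-stripped serum) and left 18 h at 37C. Reporter inhibition was measured as FRET fluorescence after 2 h LiveBLAzer substrate at room temperature.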

[5] = qHTS assay to identify small molecule antagonists of the estrogen receptor alpha (ER-alpha) signaling pathway - cell viability counter screen (AID 743074; calls by dose curve;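 note: HEK293 cells carrying ER-alpha-UAS-bla reporter stimulated with 17beta-estradiol; nearly all actives have a fitted effect of over 45% in size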; note: potency is the fitted concentration of half-maximal effect)
[6] = biological target: Estrogen receptor (Homo sapiens) (UniProt P03372); assay: qHTS assay to identify small molecule agonists of the estrogen receptor alpha (ER-alpha) signaling pathway (AID 743075; calls by dose curve;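 note: HEK293 GripTite cells with ER-alpha and UAS-driven beta-lactamase reporter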); conditions: HEK293 ER-alpha-UAS-bla, beta-lactamase FRET ratio, 18 h; activation: at 70.1 µM (top of the series)
[7] = biological target: Estrogen receptor (Homo sapiens) (UniProt P03372); assay: qHTS assay to identify small molecule agonists of the estrogen receptor alpha (ER-alpha) signaling pathway using the BG1 cell line (AID 743079); conditions: BG1Luc4E2 cells, ERE-luciferase agonist, 22 h; note: nearly all actives have a fitted effect of over 20% in size
[8] = qHTS assay to identify small molecule antagonists of the estrogen receptor alpha (ER-alpha) signaling pathway using the BG1 cell line - cell viability counter screen (AID 743081);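 note: compound given together with 17beta-estradiol as the ER stimulus; nearly all actives have a fitted effect of over 45% in size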; note: potency is the fitted concentration of half-maximal effect
[9] = biological target: Aromatase (Homo sapiens) (UniProt P11511); assay: qHTS assay to identify aromatase inhibitors (AID 743083); note: nearly all actives have a fitted effect of over 55% in size; note: potency is the fitted concentration of half-maximal effect
Chain of Aromatase (Homo sapiens) (P11511 whole entry, looked up): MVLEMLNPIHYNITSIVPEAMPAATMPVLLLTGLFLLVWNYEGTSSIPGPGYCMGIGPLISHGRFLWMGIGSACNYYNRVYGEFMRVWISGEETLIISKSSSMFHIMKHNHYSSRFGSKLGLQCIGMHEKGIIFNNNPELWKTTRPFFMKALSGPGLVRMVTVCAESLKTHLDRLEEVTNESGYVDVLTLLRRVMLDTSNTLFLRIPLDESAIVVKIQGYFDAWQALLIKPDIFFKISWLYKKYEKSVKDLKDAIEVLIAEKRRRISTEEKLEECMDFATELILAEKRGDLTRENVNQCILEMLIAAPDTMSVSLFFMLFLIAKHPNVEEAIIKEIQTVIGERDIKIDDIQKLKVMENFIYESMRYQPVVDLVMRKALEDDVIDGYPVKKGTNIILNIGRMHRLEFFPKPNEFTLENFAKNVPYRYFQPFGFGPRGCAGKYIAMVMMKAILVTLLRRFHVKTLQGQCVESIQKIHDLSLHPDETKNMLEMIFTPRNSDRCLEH

[10] = qHTS assay to identify aromatase inhibitors - cell viability counter screen (AID 743084);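 note: cells stimulated with testosterone during compound exposure; nearly all actives have a fitted effect of over 55% in size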; note: potency is the fitted concentration of half-maximal effect
[11] = biological target: Aryl hydrocarbon receptor (Homo sapiens) (UniProt P35869); assay: qHTS assay to identify small molecule that activate the aryl hydrocarbon receptor (AhR) signaling pathway (AID 743085); note: nearly all actives have a fitted effect of over 15% in size; note: potency is the fitted concentration of half-maximal effect;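 for activation: HG2L7.5c1 human HepG2 liver cells with stably integrated DRE-driven firefly reporter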
Chain of Aryl hydrocarbon receptor (Homo sapiens) (P35869 whole entry, looked up): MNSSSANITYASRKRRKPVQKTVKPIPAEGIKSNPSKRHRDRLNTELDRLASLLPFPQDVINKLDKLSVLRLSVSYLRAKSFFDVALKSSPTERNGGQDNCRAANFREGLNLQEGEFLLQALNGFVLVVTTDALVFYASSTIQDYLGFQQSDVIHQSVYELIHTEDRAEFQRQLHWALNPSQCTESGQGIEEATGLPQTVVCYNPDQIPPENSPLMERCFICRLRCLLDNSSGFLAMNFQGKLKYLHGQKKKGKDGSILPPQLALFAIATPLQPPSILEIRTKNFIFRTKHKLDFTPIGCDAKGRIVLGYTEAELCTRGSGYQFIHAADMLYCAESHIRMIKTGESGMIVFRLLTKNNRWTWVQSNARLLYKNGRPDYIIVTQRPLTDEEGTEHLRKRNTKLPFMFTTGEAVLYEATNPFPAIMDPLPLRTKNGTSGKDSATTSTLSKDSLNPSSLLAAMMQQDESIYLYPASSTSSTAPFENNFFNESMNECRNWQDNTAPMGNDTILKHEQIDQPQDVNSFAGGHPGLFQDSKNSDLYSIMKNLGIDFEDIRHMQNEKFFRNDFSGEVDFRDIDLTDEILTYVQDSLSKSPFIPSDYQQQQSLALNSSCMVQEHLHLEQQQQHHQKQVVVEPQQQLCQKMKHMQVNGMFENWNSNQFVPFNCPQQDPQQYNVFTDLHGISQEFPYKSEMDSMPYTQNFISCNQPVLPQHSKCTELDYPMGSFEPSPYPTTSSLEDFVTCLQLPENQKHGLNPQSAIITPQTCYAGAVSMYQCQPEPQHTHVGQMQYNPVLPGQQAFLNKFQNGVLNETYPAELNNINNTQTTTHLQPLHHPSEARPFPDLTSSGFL
Summary of the method: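 HepG2 cells (HG2L7.5c1) stably carrying a firefly luciferase reporter driven by 20 dioxin responsive elements were exposed to compound for 24 h at 37C after a 5 h settling period; luminescence rise (ONE-Glo) indicated activation.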

[12] = qHTS assay to identify small molecule that activate the aryl hydrocarbon receptor (AhR) signaling pathway - cell viability counter screen (AID 743086); note: nearly all actives have a fitted effect of over 45% in size; note: potency is the fitted concentration of half-maximal effect
Summary of the method: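 Cytotoxicity counter screen: CellTiter-Fluor signal (30 min, 37 C) in 4000 HepG2 cells/well carrying the DRE-luciferase reporter, following 24 h compound exposure at 37 C.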

[13] = biological target: Peroxisome proliferator-activated receptor gamma (Homo sapiens) (UniProt P37231); assay: qHTS assay to identify small molecule agonists of the peroxisome proliferator-activated receptor gamma (PPARg) signaling pathway (AID 743094; active = well fitted activation curve with a large enough effect in the signal ratio in the repeat runs, not every such curve was filed as active; inconclusive = weak or mixed curves, or effect the other way; inactive = no such curve, though single readings can be large or run the other way; the % refers to the signal ratio; note: potency is the fitted concentration of half-maximal effect)
Chain of Peroxisome proliferator-activated receptor gamma (Homo sapiens) (P37231 whole entry, looked up): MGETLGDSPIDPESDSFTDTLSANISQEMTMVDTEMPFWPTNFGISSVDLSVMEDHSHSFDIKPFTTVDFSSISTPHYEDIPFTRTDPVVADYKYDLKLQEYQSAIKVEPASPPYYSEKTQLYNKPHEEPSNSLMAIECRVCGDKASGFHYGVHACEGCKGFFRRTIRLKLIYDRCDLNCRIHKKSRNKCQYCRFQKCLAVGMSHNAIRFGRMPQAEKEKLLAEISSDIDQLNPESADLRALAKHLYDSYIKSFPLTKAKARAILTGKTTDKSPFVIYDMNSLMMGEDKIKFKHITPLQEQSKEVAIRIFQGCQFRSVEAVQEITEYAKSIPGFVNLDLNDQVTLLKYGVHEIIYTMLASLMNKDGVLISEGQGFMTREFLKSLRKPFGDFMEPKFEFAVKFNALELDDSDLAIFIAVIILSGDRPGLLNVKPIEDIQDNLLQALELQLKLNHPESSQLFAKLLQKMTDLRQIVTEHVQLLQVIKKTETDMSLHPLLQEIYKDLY
Summary of the method: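 Cells from the PPARg UAS-bla HEK293H line are plated and incubated 5 h at 37C. Compounds in DMSO are pinned in and left 17 h at 37C. LiveBLAzer B/G substrate is then added for 1 h at room temperature before fluorescence is measured.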

[14] = biological target: Peroxisome proliferator-activated receptor gamma (Homo sapiens) (UniProt P37231); assay: qHTS assay to identify small molecule antagonists of the peroxisome proliferator-activated receptor gamma (PPARg) signaling pathway (AID 743191; calls by dose curve; note: nearly all actives have a fitted effect of over 30% in size; note: potency is the fitted concentration of half-maximal effect)
Summary of the method: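 Beta-lactamase reporter under UAS control in HEK293H PPARg-bla cells; compound treatment 17 h at 37C. Read-out: fluorescence intensity after 1 h room-temperature incubation with LiveBLAzer B/G FRET substrate.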

[15] = qHTS assay for small molecule agonists of the antioxidant response element (ARE) signaling pathway (AID 743202; active = well fitted activation curve with a large enough effect in the signal ratio in the repeat runs, not every such curve was filed as active; inconclusive = weak or mixed curves, or effect the other way; inactive = no such curve, though single readings can be large or run the other way; the % refers to the signal ratio; note: potency is the fitted concentration of half-maximal effect)
Summary of the method: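 After 16 hours of compound treatment at 37 C, HepG2 cells with a stably integrated ARE-driven beta-lactamase reporter were loaded 2 hours at room temperature with LiveBLAzer B/G FRET substrate and fluorescence intensity measured.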

[16] = qHTS assay for small molecule agonists of the antioxidant response element (ARE) signaling pathway - cell viability counter screen (AID 743203; calls by dose curve; note: nearly all actives have a fitted effect of over 55% in size; note: potency is the fitted concentration of half-maximal effect)
Summary of the method: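 Cytotoxicity was tested in parallel with the ARE reporter screen. ARE-bla HepG2 cells were exposed to compounds for 16 hrs, and viability was taken from CellTiter-Glo luminescence.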

[17] = qHTS assay for small molecule activators of the heat shock response signaling pathway - cell viability counter screen (AID 743209); note: nearly all actives have a fitted effect of over 50% in size; note: potency is the fitted concentration of half-maximal effect
Summary of the method: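 Cytotoxicity counter screen run in parallel with the HSE beta-lactamase reporter, using the same wells. HeLa HSE-bla cells received compound for 5 h at 37 C; ATP-based CellTiter-Glo luminescence was measured after 30 min at room temperature.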

[18] = qHTS assay for small molecule activators of the heat shock response signaling pathway (AID 743210; active = well fitted activation curve with a large enough effect in the signal ratio in the repeat runs, with a control signal flat, not every such curve was filed as active; inconclusive = weak or mixed curves; the % refers to the signal ratio)
Summary of the method: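 Compound exposure lasted 5 h at 37 C in HeLa cells carrying a heat-shock-element-driven beta-lactamase reporter. Read-out: fluorescence intensity after 2.5 h room-temperature loading with LiveBLAzer B/G FRET substrate.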

[19] = qHTS assay to identify small molecule antagonists of the peroxisome proliferator-activated receptor gamma (PPARg) signaling pathway - cell viability counter screen (AID 743194); note: nearly all actives have a fitted effect of over 55% in size; note: potency is the fitted concentration of half-maximal effect
Summary of the method: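 Viability was measured as CellTiter-Glo luminescence in GeneBLAzer PPARg UAS-bla HEK293H cells. These cells had been exposed 17 h at 37 C to compounds together with rosiglitazone at 50 nM final, with the beta-lactamase readout taken in the same wells.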

[20] = qHTS assay to identify small molecule antagonists of the estrogen receptor alpha (ER-alpha) signaling pathway using the BG1 cell line (AID 743080; calls by dose curve;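 note: BG1 cells stimulated with 17beta-estradiol alongside compound; nearly all actives have a fitted effect of over 25% in size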; note: potency is the fitted concentration of half-maximal effect)
Summary of the method: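 BG1-Luc-4E2 cells (endogenous full-length ER-alpha, 4xERE luciferase) hormone-starved 5 days in charcoal-stripped FBS, plated 4,000/well for 24 h, then compound plus 17beta-estradiol for 21.5 h at 37 C; ONE-Glo luminescence read.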

ON=C1CCCC1
Potency [1]: inactive
Potency [2]: inactive
Potency [3]: inactive
Potency [4]: inactive
Potency [5]: inactive
Potency [6]: inactive
activation ([7]; at 95 µM (top of the series)): 13.6%
Potency [8]: inactive
Potency [9]: inactive
Potency [10]: inactive
Potency [11]: inactive
Potency [12]: inactive
Potency [13]: inactive
Potency [14]: inactive
Potency [15]: inactive
Potency [16]: inactive
Potency [17]: inactive
Potency [18]: inactive

CCC(C)Nc1ccc(NC(C)CC)cc1 (stereo not drawn)
Potency [1]: 14 µM (active)
Potency [2]: 14 µM (active)
Potency [3]: inactive
Potency [4]: 22.3 µM [inconclusive] (active)
Potency [5]: 25 µM (active)
Potency [8]: 24.8 µM (active)
Potency [9]: 3.93 µM (active)
Potency [10]: 8.8 µM (active)
Potency [12]: 55.5 µM (active)
Potency [19]: 12.5 µM (active)
Potency [16]: 7.84 µM (active)
Potency [17]: 22.3 µM (active)

O=[N+]([O-])c1ccccc1Nc1ccccc1
Potency [1]: inactive
Potency [2]: inactive
Potency [3]: inactive
Potency [4]: inactive
Potency [5]: inactive
Potency [6]: inactive
activation ([7]; at 70.3 µM (top of the series)): 4.1%
Potency [20]: inactive
Potency [8]: inactive
Potency [10]: inactive
Potency [11]: inactive
Potency [12]: inactive
Potency [13]: inactive
Potency [14]: inactive
Potency [19]: inactive
Potency [15]: inactive
Potency [16]: inactive
Potency [17]: inactive
Potency [18]: inactive

COc1cc(-c2nc(NC(=O)c3cc4cc(C)cc(C)c4n3CC(=O)O)sc2CCC2CCCCC2)c(OC)cc1Cl
Potency [1]: 12.5 µM (active)
Potency [2]: 11.2 µM (active)
Potency [3]: inactive
Potency [4]: 3.57 µM [inconclusive] (active)
Potency [5]: 28.3 µM (active)
Potency [8]: inactive
Potency [9]: 25 µM (active)
Potency [11]: inactive
Potency [12]: inactive
Potency [13]: 35.7 µM (active)
Potency [19]: 8.96 µM (active)
Potency [16]: 14.1 µM (active)

Nc1ccc(N)c2ccccc12
Potency [1]: 30.6 µM (active)
Potency [2]: 48.5 µM (active)
Potency [3]: inactive
Potency [5]: 21.8 µM (active)
Potency [6]: inactive
Potency [8]: 5.44 µM (active)
Potency [10]: 3.85 µM (active)
Potency [12]: 4.32 µM (active)
Potency [17]: 34.6 µM (active)

CC(=O)OCC(C)OC(C)=O (stereo not drawn)
Potency [1]: inactive
Potency [2]: inactive
Potency [3]: inactive
Potency [4]: inactive
Potency [5]: inactive
Potency [6]: inactive
activation ([7]; at 70.3 µM (top of the series)): 5.73%
Potency [8]: inactive
Potency [9]: inactive
Potency [10]: inactive
Potency [11]: inactive
Potency [13]: inactive
Potency [14]: inactive
Potency [16]: inactive
Potency [17]: inactive

C[C@]12CCC(=O)C=C1CC[C@@H]1[C@@H]2[C@@H](O)C[C@@]2(C)[C@H]1CC[C@]2(O)C(=O)COC(=O)CCC(=O)O
Potency [1]: inactive
Potency [2]: inactive
Potency [3]: inactive
Potency [5]: inactive
Potency [6]: inactive
activation ([7]; at 70.3 µM (top of the series)): 9.99%
Potency [9]: inactive
Potency [10]: inactive
Potency [11]: inactive
Potency [12]: inactive
Potency [13]: inactive
Potency [19]: inactive
Potency [15]: inactive
Potency [17]: inactive

O=CC=C(c1ccccc1)c1ccccc1
Potency [1]: 34.7 µM (active)
Potency [2]: 13.8 µM (active)
Potency [3]: inactive
Potency [4]: 27.8 µM [inconclusive] (active)
Potency [6]: inactive
activation ([7]; at 95 µM (top of the series)): -5.89%
Potency [8]: inactive
Potency [11]: inactive
Potency [15]: 43.6 µM (active)
Potency [17]: inactive

CCC(N)(CO)CO
Potency [1]: inactive
Potency [2]: inactive
Potency [3]: inactive
Potency [4]: inactive
Potency [5]: inactive
Potency [6]: inactive
activation ([7]; at 95 µM (top of the series)): -5.95%
Potency [8]: inactive
Potency [9]: inactive
Potency [10]: inactive
Potency [11]: inactive
Potency [12]: inactive
Potency [13]: inactive
Potency [14]: inactive
Potency [19]: inactive
Potency [16]: inactive
Potency [17]: inactive
Potency [18]: inactive

NNc1nc(-c2ccccc2)cs1
Potency [1]: 31.5 µM (active)
Potency [2]: 14.1 µM (active)
Potency [3]: inactive
Potency [5]: inactive
Potency [6]: inactive
activation ([7]; at 95 µM (top of the series)): 7.73%
Potency [9]: inactive
Potency [10]: inactive
Potency [11]: 9.97 µM (active)
Potency [12]: inactive
Potency [13]: inactive
Potency [14]: 0.504 µM (active)
Potency [19]: inactive
Potency [16]: inactive
Potency [17]: inactive

COc1c(C)c2c(c(O)c1C/C=C(\C)CCC(=O)O)C(=O)OC2
Potency [1]: 0.717 µM (active)
Potency [2]: 0.507 µM (active)
Potency [3]: inactive
Potency [4]: 0.512 µM [inconclusive] (active)
Potency [5]: inactive
Potency [8]: inactive
Potency [9]: inactive
Potency [11]: inactive
Potency [12]: inactive
Potency [14]: 0.473 µM (active)
Potency [19]: inactive
Potency [17]: inactive
Potency [18]: inactive

Cc1cccc2c1cc1ccc3cccc4ccc2c1c34
Potency [1]: inactive
Potency [2]: inactive
Potency [3]: inactive
Potency [5]: inactive
activation ([7]; at 95 µM (top of the series)): 15.8%
Potency [20]: inactive
Potency [9]: inactive
Potency [11]: 0.558 µM (active)
Potency [19]: inactive
Potency [16]: inactive
Potency [17]: inactive

COC(=O)C1=C(C)NC(C)=C(C(=O)OCC(C)C)C1c1ccccc1[N+](=O)[O-] (stereo not drawn)
Potency [1]: 33.5 µM (active) and 68.6 µM (active)
Potency [2]: 29.8 µM (active) and 54.5 µM (active)
Potency [3]: inactive
Potency [4]: 54.9 µM [inconclusive] (active)
Potency [5]: inactive
Potency [6]: inactive
Potency [8]: inactive
Potency [9]: 33.5 µM (active) and 61.1 µM (active)
Potency [10]: 33.5 µM (active) and 61.1 µM (active)
Potency [11]: 9.44 µM (active)
Potency [12]: inactive
Potency [19]: inactive
Potency [15]: 23.7 µM (active)
Potency [16]: inactive
Potency [17]: inactive

O=C(Nc1cccc([N+](=O)[O-])c1)c1cc2ccccc2cc1O
Potency [1]: 1.72 µM (active)
Potency [2]: 0.864 µM (active)
Potency [3]: inactive
Potency [5]: 49 µM (active)
Potency [6]: inactive
Potency [20]: 8.63 µM (active)
Potency [9]: 2.73 µM (active)
Potency [11]: 2.43 µM (active)
Potency [13]: inactive
Potency [19]: 0.195 µM (active)
Potency [15]: 1.72 µM (active)
Potency [17]: inactive
